# The list is not random: actives were taken first. Their share in the collection is about 13%.
# FMDV inh: antivirals against foot and mouth disease virus. AID 1159524. Potency, µM (top dose mostly 57.9 µM), for inactives: top-dose activity change, negative = inhibition, most hits filed as inhibitors. 410,000 compounds, 1.2% hits. FMDV antiviral cell-based qHTS; calls by dose curve; tested in HEK293T cells; also: read-out not given here; potency is read from the fitted curve at half-maximal effect; % is scaled to controls: 0 for no effect and ±100 for the full control effect; nearly all actives have a fitted effect of over 45% in size
# LASV entry inh: inhibitors of Lassa virus binding or cell entry; Lassa virus pseudotype entry inhibition, cell reporter; Potency, µM (top dose mostly 37.9 µM), without a hit: at the highest dose activity change, negative = inhibition, hits mostly inhibitors; 300,000 compounds, 1.2% hits; AID 540256; calls by dose curve; tested in HEK293 cells; also: potency is read from the fitted curve at half-maximal effect; % is scaled to controls: 0 for no effect and ±100 for the full control effect; nearly all actives have a fitted effect of over 50% in size
# Cycloheximide cs: affects cycloheximide protein synthesis inhibition readout, counter-screen. cell reporter, cycloheximide protein synthesis inhibition counterscreen. max response, %. 300,000 compounds, 12% hits; in the data active = max response mostly above about 13%, no sharp cut-off; inactive = mostly below about 14%; also: read at 38.3 µM for the half of the compounds with a filed dose; 0% is about no effect
# HCV inhibitor: inhibitors of hepatitis C virus infection. Huh7.5.1 HCVcc-Cre infection, luciferase reporter, 44 h. AID 651820. Potency, µM (top dose mostly 41.8 µM), without a hit: top-dose activity change, negative = inhibition, hits mostly inhibitors. 340,000 compounds, 3.4% hits; active = well fitted inhibition curve with a large enough effect; inconclusive = small, poorly fitted or top-dose-only effect, or another doubt; inactive = no such curve, though single readings can be large or run the other way; also: potency is read from the fitted curve at half-maximal effect; % is scaled to controls: 0 for no effect and ±100 for the full control effect
#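 Infectious HCVcc-Cre (~0.5 moi) was added to cells just after compound, with cells seeded 4 h earlier at 1,000 per well. Luciferase activity after 44 h culture reported infection; substrate was incubated 15 min at room temperature before reading.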
# Marburg entry inh: blocks Marburg virus binding to or entry into cells; Marburg virus pseudotyped entry inhibition, cell reporter; Potency, µM (top dose mostly 37.8 µM), for the others: at the highest dose activity change, negative = inhibition, actives largely listed as inhibitors; 300,000 compounds, 1.8% hits; calls by dose curve; tested in HEK293 cells; also: potency is read from the fitted curve at half-maximal effect; % is scaled to controls: 0 for no effect and ±100 for the full control effect
# Shiga inhibitor: blocks Shiga toxin action in Vero cells | Vero cells, Shiga toxin protein synthesis inhibition reporter | inhibition, % at 38.7 µM | 290,000 compounds, 9.2% hits | AID 2315; in the data active = inhibition mostly above about 28%, no sharp cut-off; inactive = mostly below about 43%; also: 0% is about no effect
# An asterisk follows results filed as active; ? = inconclusive; . = no result given; [ ] = another dose, or the depositor's remark.
SMILES,FMDV inh,LASV entry inh,Cycloheximide cs,HCV inhibitor,Marburg entry inh,Shiga inhibitor
COc1cccc(/C=N/NC(=O)c2c(C)nc3ccc(Cl)cn23)c1O,11.2%,?,-1.2,2.51µM*,1µM*,6.1
O=C(NC1CC1)c1sc2cc([N+](=O)[O-])ccc2c1Cl,7.6%,3.5%,26.9*,-4.6%,-3.3%,18.0
CCOc1ccc(C(=O)O/N=C(\N)c2ccccn2)cc1OCC,26.4%,.,52.2*,12.6µM*,.,84.6*
Cc1nc(-c2ccc(Cl)cc2)sc1C1(C)CC(c2cccnc2)=NO1 (stereo not given),5.1%,.,112.0*,-13.8%,.,80.4*
Cc1cccc(-c2nc(C#N)c(NCc3ccco3)o2)c1,82.2%,.,56.7*,-10.5%,.,53.5*
CCC(=O)Oc1ccc(/C=C(\C#N)c2nc3ccccc3[nH]2)cc1OC,35.6%,22.1%[46.1 µM],.,.,.,.
COCOCCn1cc(CN2CCS(=O)(=O)N(Cc3ccc(-c4ccc(C)cc4)cc3)C(CC(C)C)C2=O)nn1 (stereo not given),-6.4%,?,.,.,.,.
O=C(COCc1cc(-c2ccc3c(c2)OCO3)on1)Nc1cccnc1Cl,33.4%,2.1%[46.1 µM],25.3*,-0.7%,19.2%[46.1 µM],29.4
COc1ccc(NC(=O)N2CCN(S(=O)(=O)c3ccc4c(ccn4C)c3)CC2)c(OC)c1,?,-0.3%[46.1 µM],.,.,.,.
COc1cccc(-c2nccc(NCc3cccnc3)n2)c1,1.7%,.,.,.,.,.
COc1ccc(N2CCN(c3nc(NCCc4ccc(OC)c(OC)c4)nc(OC)n3)CC2)cc1,25.1µM*,?,-2.0,11.2µM*,?,-13.3
CCc1ccc(C(C(=O)NCc2ccccc2)N(C(=O)c2csnn2)C2CC2)cc1 (stereo not given),16.9%,-17.3%[46.1 µM],9.7,5.0%,-29.8%[46.1 µM],14.6
Cc1ccc(C(=O)c2ncc[nH]2)cc1,65.9%,.,.,-19.3%,.,.
O=C1C2CCc3ccccc3C2N1c1ccccc1 (stereo not given),-8.2%,.,.,9.1%,.,.
CCC(=O)N1CCc2cc(S(=O)(=O)NCCC(=O)NCc3ccc(OC)cc3)ccc21,-5.4%,19.6%[46.1 µM],.,.,6.1%[46.1 µM],.
CCC(C)NC(=O)c1cc(-c2cccc(OC)c2)on1 (stereo not given),41.4%,1.8%[46.1 µM],.,.,?,.
c1ccc(-c2noc(-c3cccnc3NCc3ccco3)n2)cc1,13.5%,-11.6%[46.1 µM],.,.,-1.4%[46.1 µM],.
CCN(N=O)c1ccc(C=C2C=Cc3ccccc32)cc1,-13.8%,3.98µM*,.,-28.3%,?,.
S=C(Nc1ccc(Cl)cc1Cl)N1CCCCC1,68.4%,0.4%,17.1*,11.1%,?,52.5
COc1ccc(OC)c(NC(=O)c2ccc(Cl)cc2)c1,10.3%,-19.0%,9.9,-29.5%,-29.9%[46.1 µM],22.7
C/C(N)=C(/C#N)C(=O)CSc1nnc(Nc2cccc(C)c2)s1,93.3%,?,30.9*,?,17.1%,67.1*
Cc1onc(-c2ccccc2Cl)c1C(=O)Nc1ccccc1C(N)=O,11.2µM*,-5.0%,-2.1,-28.7%,-19.5%,-9.9
Cc1ccc(NC(=O)Cn2c(=O)ccn(Cc3ccccc3)c2=O)cc1S(=O)(=O)N1CCOCC1,-29.3%,.,.,11.2µM*,.,.
COc1ccc(NC(=O)NC2CCCc3ccccc32)cc1OC (stereo not given),-18.7%,.,33.5*,?,.,31.0*
Cc1cc(-c2ccc(Cl)s2)n[nH]1,52.3%,22.6%,29.3*,-48.6%,?,81.9*
SMILES,FMDV inh,LASV entry inh,Cycloheximide cs,HCV inhibitor,Marburg entry inh,Shiga inhibitor
O=C1c2cccc3cccc(c23)C(=O)N1CC1CCN(CC(O)COCc2ccc3c(c2)OCO3)CC1 (stereo not given),-28.8%,?,-2.7,10µM*,?,-4.4
Cc1ccc(SCCN2CCN(CCc3ccccc3)CCC2=O)cc1,-5.2%,.,13.2,2.24µM*,.,7.1
COc1ccc(CC(=O)N2CCc3cc(OC)c(OC)cc3C2)cc1,5.7%,-0.6%[46.1 µM],1.8,-13.3%,0.5%[46.1 µM],1.8
Cc1ccc(CSc2nc3ncccc3[nH]2)cc1,-8.7%,?,19.6*,-2.1%,?,63.7*
CSc1ccc(C(=O)C2CCCN(C(=O)c3nn(C)c(=O)c4ccccc34)C2)cc1 (stereo not given),?,?,1.4,12.6µM*,?,1.2
O=[N+]([O-])c1cc(Br)cc(C=Nc2ccc3c(c2)OCO3)c1O,-25.0%,.,2.5,9.2%,.,26.2
O/N=C/c1ccccc1OCc1ccc(Cl)cc1,19.7%,?,43.8*,?,-13.0%,63.1*
S=C1NC2(CCCCC2)Nc2ccccc21,-14.5%,.,15.7*,9.4%,.,33.1
CCCCN(Cc1nc2ccccc2c(=O)[nH]1)C(=O)COc1ccc(F)cc1Cl,-24.8%,.,.,7.2%,.,.
CN(Cc1ccccc1)C(=O)c1ccco1,16.8%,9.9%[46.1 µM],11.2,7.4%,5.8%[46.1 µM],25.1
O=C(Cn1c(-c2cccs2)cc2cc(F)ccc21)N1CCCCC1,-7.1%,14.5%[46.1 µM],.,.,.,.
COc1cc(OC)c(OC)cc1/C=N/NC(=O)c1cnccn1,1.3%,-3.0%[46.1 µM],9.2,-13.0%,4.5%[46.1 µM],31.6
FC(F)(F)c1nnc(-c2ccccc2)nc1N1CCCC1,-2.2%,?,-5.7,21.6%,9.4%[46.1 µM],-3.6
COc1cc2c(cc1OC)CN(C(=O)c1ccc(OC)c(S(=O)(=O)N3CCOCC3)c1)CC2,43.2%,-7.9%,23.8*,-6.8%,-1.5%,38.2
CC(=O)N1C(O)CC(C)N1c1ccccc1 (stereo not given),-8.9%,10.0%,2.2,4.4%,15.2%,10.6
c1ccc(COc2ccc(OCCCn3cncn3)cc2)cc1,-8.3%,-9.1%,34.8*,7.5%,?,60.9*
Cc1ccccc1Cn1cc(NC(=O)c2cc(-c3ccco3)on2)cn1,26.3%,.,19.5,?,.,61.1*
CCCCCOC(=O)c1[nH]c2c(c1C)C(=O)C(C(=O)OC)C(C)C2 (stereo not given),-20.4%,-19.4%,26.0*,?,17.9%,38.2
CC(C)(C)NC(=O)CC(c1ccccc1)c1ccccc1O (stereo not given),-8.3%,1.6%,-1.6,-5.0%,-12.4%,-17.9
Cc1ccc(S(=O)(=O)Nc2cccc3ncccc23)s1,28.2µM*,8.91µM*,26.4,?,10µM*,-5.2
Nc1ccc(-c2nc3ccc(C(=O)O)cc3s2)cc1,?,0.461µM*,-8.1,12.8%,0.461µM*,-19.7
O=C(Nc1ccc(S(=O)(=O)N2CCCC2)cc1)c1ccc(OCC2CCCO2)cc1 (stereo not given),17.8µM*,-6.1%,10.6,11.2µM*,?,26.0
CCc1nc2c3cnn(-c4cc(Cl)ccc4C)c3ncn2n1,-0.6%,1.2%,7.5,1.9%,-4.0%,20.0
O=C(NCCN1C(=O)S/C(=C\c2ccc(Cl)c(Cl)c2)C1=O)c1ccc2c(c1)C(=O)N(Cc1ccncc1)C2=O,?,16.6%,9.8,?,16.4%,7.4
CCOc1ccc(-c2n[nH]c(C(=O)NN)c2C)cc1,38.2%,?,31.7*,?,?,94.9*

# Screening results (PubChem BioAssay)
